Many of the other results were omitted from the sample, so hits are more common in it than they were.
mcGAS RapidFire: inhibitors of Mus musculus cyclic GMP-AMP synthase, initial high-throughput assay, cell-free, RapidFire MS; Q8C6L5; recombinant mouse cGAS, cGAMP by RapidFire MS; inhibition, % at 12.5 µM; actives 0.18% (n = 130,000);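 active = inhibition of cGAS enzyme activity at or above 60%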;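 note: enzyme stimulated by 45 bp dsDNA with ATP and GTP substrates; cGAMP share of summed cGAMP plus half ATP and half GTP signals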
Target sequence (Q8C6L5 whole entry, looked up): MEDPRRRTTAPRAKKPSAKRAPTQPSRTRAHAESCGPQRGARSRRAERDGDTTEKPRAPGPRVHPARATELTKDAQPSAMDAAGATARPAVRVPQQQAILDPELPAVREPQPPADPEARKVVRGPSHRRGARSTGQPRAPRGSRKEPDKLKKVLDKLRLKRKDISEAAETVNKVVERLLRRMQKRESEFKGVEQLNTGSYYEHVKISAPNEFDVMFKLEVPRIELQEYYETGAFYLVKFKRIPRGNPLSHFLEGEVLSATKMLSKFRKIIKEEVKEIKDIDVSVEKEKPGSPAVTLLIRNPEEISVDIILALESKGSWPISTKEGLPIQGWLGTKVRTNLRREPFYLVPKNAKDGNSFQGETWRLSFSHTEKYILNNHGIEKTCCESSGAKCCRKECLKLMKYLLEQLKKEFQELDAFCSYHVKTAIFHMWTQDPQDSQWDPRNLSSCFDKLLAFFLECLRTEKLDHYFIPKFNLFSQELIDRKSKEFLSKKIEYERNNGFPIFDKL
Hits are given with their value; i = inactive; ! = not active in a repeat.

SMILES	mcGAS RapidFire
CCOC(=O)c1nn(-c2ccc(C)cc2)c(=O)cc1OCC(=O)Nc1ccc(C)cc1	i
CSc1ccc(C2NC(C(=O)O)CS2)cc1 (stereo unspecified)	i
O=c1c2ccccc2nc2n1CCS2	i
Oc1ccc2ccccc2c1N=Nc1c(O)ccc2ccccc12	i
COc1ccccc1-c1ccc(C(=O)N2CCN(C)C(C)C2)cc1 (stereo unspecified)	i
COC(=O)c1cc(-c2ccc3c(c2)CC(C)O3)on1 (stereo unspecified)	i
Cc1ccccc1CC1(CO)CCCN(C(=O)c2ccccc2N(C)C)C1 (stereo unspecified)	90.6
N#Cc1c(N)nc(SCC(=O)OCc2ccccc2)c(C#N)c1-c1ccc(O)cc1	i
O=C(O)CC1C(=O)NCCN1Cc1c(F)cccc1Cl (stereo unspecified)	i
Oc1ccc2ccccc2c1SSc1c(O)ccc2ccccc12	66
Cc1cccc(NC(=O)c2ccc(S(=O)(=O)Nc3cccc(C(F)(F)F)c3)o2)n1	i
N#CC1C(=N)SC(=N)C(C#N)C1c1ccc([N+](=O)[O-])cc1 (stereo unspecified)	62
Cc1ccn2c(CCNC(=O)c3cc(C)oc3C)cnc2c1	i
c1ccc2c(c1)CCCC2SCc1nc(-c2ccsc2)no1 (stereo unspecified)	i
Cn1c(=O)c2ccccc2n2c(COC(=O)C3(C#N)CCCC3)nnc12	i
CCOC(=O)C1(CCCc2ccccc2)CCCN(C(=O)c2cc3ncccn3n2)C1 (stereo unspecified)	i
C[N+](C)(C)CCCCCC[N+](C)(C)C	i
CC(Nc1cccc(NC(=O)CO)c1)c1ncc(C(C)(C)C)o1 (stereo unspecified)	i
Cc1ccc(OCc2cc(C(=O)N3CCCC(CN4CCOCC4)C3)no2)cn1 (stereo unspecified)	i
CN(C)c1nc2nonc2nc1NC1CCC1	i
NC(=O)CSCC(=O)NC(c1ccc(Cl)cc1)C1CCCC1 (stereo unspecified)	i
O=C(COC(=O)c1cccc(O)c1)c1ccc2c(c1)OCO2	i
O=C1Oc2ccccc2C2c3sc(=O)[nH]c3SCC12 (stereo unspecified)	91
S=c1n(CN2CCCC2)nc(C2COc3ccccc3O2)n1-c1ccccc1 (stereo unspecified)	i
CC1Oc2ccccc2N(Cc2ccccc2Cl)C1=O (stereo unspecified)	i
SMILES	mcGAS RapidFire
CC(C)S(=O)(=O)c1ccccc1NC(=O)N1CCC2(CCC2)C1	i
Cc1nnc(NC(=O)c2cccc(C(=O)O)c2)s1	i
CCc1nn2c(N)c(C=C3C=CC(=O)C=C3)c(=O)nc2s1	89
COc1cc(C)c(S(=O)(=O)Nc2c(F)cccc2F)cc1OC	87
CCCCn1ncc2c1NC(=O)CC2c1ccc(OCC(N)=O)c(Cl)c1 (stereo unspecified)	i
CC(C)Cc1cc(-c2nn3c(-c4cccnc4)nnc3s2)n[nH]1	i
CCC1NC(=O)c2cc(S(N)(=O)=O)c(Cl)cc2N1 (stereo unspecified)	94
Nc1c2ccccc2nc2ccccc12	78!
CCC(NC(=O)c1ccccc1-c1ncn[nH]1)c1cc(C)ccn1 (stereo unspecified)	i
COc1ccc2[nH]c(=O)c(CN3CCC(N4CCCC(O)C4)CC3)cc2c1 (stereo unspecified)	i
O=C(O)c1cc(O)c2c(O)c3c(O[C@H]4O[C@H](CO)[C@@H](O)[C@H](O)[C@H]4O)cccc3c(-c3c4cc(C(=O)O)cc(O)c4c(O)c4c(O[C@H]5O[C@H](CO)[C@@H](O)[C@H](O)[C@H]5O)cccc34)c2c1	82!
CC1Sc2ccc(-c3ccco3)cc2N(Cc2ccccc2Cl)C1=O (stereo unspecified)	69
O=C(COc1ccc(Cl)c2ccccc12)NCC(F)(F)F	i
O=C(NCCN1CCn2cc(OCc3ccccc3)c(=O)cc2C1=O)c1ccc[nH]c1=O	i
CCOC(=O)N1CCN(C(c2ccc(Cl)cc2)c2c(O)cc(C)n(CC)c2=O)CC1 (stereo unspecified)	i
Nc1c(C=C2C=CC(=O)C=C2)c(=O)nc2sc(-c3ccccc3Cl)nn12	i
N#Cc1ccc(Oc2ncccc2[N+](=O)[O-])c(Cl)c1	i
Cc1ccc(-c2cc(C(=O)Nc3cnn(C45CC6CC(CC(C6)C4)C5)c3)no2)cc1	i
CCOC(=O)NC(=S)NN(C)c1nc(C)cnc1C	i
O=C(O)C1=CC(=C(c2ccc(O)c(C(=O)O)c2)c2ccc(O)c(C(=O)O)c2)C=CC1=O	95.4
CCn1ncc(CN2CCC(C(=O)Nc3ccccc3-c3cccc(OC)c3)CC2)c1C	i
CN1C(CCl)Nc2cc(Cl)c(S(N)(=O)=O)cc2S1(=O)=O (stereo unspecified)	i
NC(Cc1ccc(O)cc1)C(=O)O (stereo unspecified)	i
CNC(=O)CCN(C)c1cc(C2CCCNC2)nc(C)n1 (stereo unspecified)	i
O=C1c2ccccc2C(=O)c2c1ccc(O)c2O	85
SMILES	mcGAS RapidFire
COC(=O)c1cc(C2CC2)nc2c1c(-c1cccs1)nn2C1CCS(=O)(=O)C1 (stereo unspecified)	i
O=C(Cc1cccs1)NC1C2COCC1CN(CCOc1ccccc1)C2 (stereo unspecified)	i
COc1ccc(NC(=O)C2(NC(=O)C3CC(=O)N(C(C)C)C3)CCCC2)cc1OC (stereo unspecified)	i
Nc1ccc(O)c(C(=O)O)c1	i
CC(=O)[C@H]1CCC2C3C=CC4=CC(=O)CC[C@@]4(C)C3CC[C@@]21C (stereo partly specified)	i
C=CCn1c(=O)c2c(nc3n(C4CCCCC4)c(C)c(C)n23)n(C)c1=O	i
Nc1c2c(nc3ccccc13)CCCC2	i
Cc1ccc2c(N)cccc2n1	i
Cc1ccc(-c2nc(C=Nc3cccc(C)c3)c(O)o2)cc1	i
CCCCCCn1c(CN2CCN(c3ccc(F)cc3)CC2)nc2c1c(=O)n(C)c(=O)n2C	i
Cc1cccc(N=Cc2nc(-c3cccc4ccccc34)oc2O)c1	88.0
CCSCCN(C(=O)c1oc(CC)nc1C)C1CCCCC1	i
CCC(=O)C1=NN(c2ccccc2)C(=N)C(C#N)C1 (stereo unspecified)	i
c1ccc2c(c1)OCC(c1nn3c(CN4CCCCCC4)nnc3s1)O2 (stereo unspecified)	70
CCn1nnc2c(=O)n(CC(=O)Nc3ccc(OC)cc3)cnc21	i
O=C(NCC1COCCO1)c1cc(COc2cccc(C(F)(F)F)c2)on1 (stereo unspecified)	i
CC(=O)/C(=N/Nc1ccccc1[N+](=O)[O-])Oc1ccc(Br)cc1	i
Cc1cc(C(=O)CSc2ncnc3sccc23)c(C)n1C1CC1	i
CSc1ccc(CN2CCCC(Nc3ccc4c(c3)OCCO4)C2)cc1 (stereo unspecified)	i
O=C(Nc1nncs1)c1cn(-c2ccccc2Br)nn1	70.5
O=C(CCl)Nc1nc(-c2c[nH]c3ccccc23)cs1	71.8
Cc1ccc(Cn2c(CN3CC(C)CC(C)C3)nc3c2c(=O)n(C)c(=O)n3C)cc1 (stereo unspecified)	i
N#Cc1cccc(C(=O)NCCc2nnc3c(C(F)(F)F)cccn23)c1	i
Nc1c(C=C2C=CC(=O)C=C2)c(=O)nc2sc(-c3ccccc3)nn12	i
CC(C)COC(=O)N1CCN(CCN2CCOCC2)CC1	i
SMILES	mcGAS RapidFire
O=C(O)C1CSC(c2cc(Br)c(O)c(Br)c2)N1 (stereo unspecified)	87.4
CN(C)CCNC(=O)CCC1CCN(C/C(Cl)=C/c2ccccc2)CC1	i
O=C(NC1CCS(=O)(=O)c2ccccc21)C1CCCN(C(=O)c2ccco2)C1 (stereo unspecified)	i
COc1ccc(NS(=O)(=O)c2cc(C)ccc2C)cc1OC	i
CCOC(=O)c1nn(-c2ccc(F)cc2)c(=O)cc1N1CCN(CCO)CC1	i
Cn1ccnc1CN1CCCC(CCNS(C)(=O)=O)C1 (stereo unspecified)	i
Cc1nn(C)c(C)c1-c1ccnc(NCc2ccc3c(c2)OCO3)n1	i
